Holding throughout (settings): mRNA level, 48 h; actives raise or lower the signal
Read-out in assay [1]: Glutamate-cysteine ligase catalytic (GCLC), GCLC (gene 2729)
Put plainly: LTEA_HepaRG_GCLC: Life Technologies and Expression Analysis (LTEA) Assay for Glutamate-cysteine ligase catalytic (GCLC) using HepaRG (AID 2283498). An outline of the steps:
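Oxidative-stress marker GCLC is measured as mRNA change in human HepaRG liver cells after 48 h chemical treatment in 0.5% DMSO, eight concentrations from 100 uM. Activity is fitted bidirectionally against vehicle.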

Read-out in assay [2]: growth arrest and DNA damage 45 (GADD45G), GADD45G (gene 10912)
Put plainly: LTEA_HepaRG_GADD45G: Life Technologies and Expression Analysis (LTEA) Assay for growth arrest and DNA damage 45 (GADD45G) using HepaRG (AID 2283499). A digest of the protocol:
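Gain or loss of GADD45G mRNA, quantified by TaqMan qRT-PCR against three housekeeping genes, is fitted in both directions relative to 0.5% DMSO. Human HepaRG cultures receive test chemical for 48 h at up to 100 uM.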

Read-out in assay [3]: Glutamate-cysteine ligase regulatory (GCLM), GCLM (gene 2730)
The assay is described as follows: LTEA_HepaRG_GCLM: Life Technologies and Expression Analysis (LTEA) Assay for Glutamate-cysteine ligase regulatory (GCLM) using HepaRG (AID 2283500). An outline of the steps:
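HepaRG, 48 h dosing, 100 uM top, half-log x8, 0.5% DMSO vehicle. Readout: GCLM mRNA by TaqMan qRT-PCR, housekeeping-normalized (ACTB/GAPDH/POLR2A). Curves fit bidirectionally vs DMSO baseline.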

Read-out in assay [4]: Glutathione S-transferase M3 (GSTM3), GSTM3 (gene 2947)
Put plainly: LTEA_HepaRG_GSTM3: Life Technologies and Expression Analysis (LTEA) Assay for Glutathione S-transferase M3 (GSTM3) using HepaRG (AID 2283501). An outline of the steps:
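HepaRG, plated 48 h, then serum-free induction medium; test chemical 48 h, duplicate; 100 uM top, half-log x8, 0.5% DMSO. Read-out: GSTM3 mRNA (TaqMan qRT-PCR, Fluidigm array). Bidirectional fit vs DMSO.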

Read-out in assay [5]: Heat shock 70 kDa protein 1 (HSPA1A), gene 3303
Put plainly: LTEA_HepaRG_HSPA1A: Life Technologies and Expression Analysis (LTEA) Assay for Heat shock 70 kDa protein 1 (HSPA1A) using HepaRG (AID 2283502). An outline of the steps:
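HepaRG, 48 h exposure, 8-pt half-log CRC from 100 uM in 0.5% DMSO, duplicates. Readout: TaqMan qRT-PCR of HSPA1A mRNA, housekeeping-normalized (ACTB/GAPDH/POLR2A). Bidirectional fit vs 0.5% DMSO baseline.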

Read-out in assay [6]: Hypoxia-inducible factor 1-alpha (Homo sapiens) (UniProt Q16665)
The assay is described as follows: LTEA_HepaRG_HIF1A: Life Technologies and Expression Analysis (LTEA) Assay for Hypoxia-inducible factor 1 (HIF1A) Trancription factor using HepaRG (AID 2283503). An outline of the steps: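 Gain- or loss-of-signal HIF1A mRNA changes are fitted against a DMSO baseline. HepaRG cultures receive eight concentrations, highest 100 uM, for 48 h in serum-free induction medium with 0.5% DMSO.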

Read-out in assay [7]: 3-Hydroxy-3-Methylglutaryl-CoA Synthase 2 (HMGCS2), HMGCS2 (gene 3158)
The assay is described as follows: LTEA_HepaRG_HMGCS2: Life Technologies and Expression Analysis (LTEA) Assay for 3-Hydroxy-3-Methylglutaryl-CoA Synthase 2 (HMGCS2) using HepaRG (AID 2283504). A digest of the protocol:
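HepaRG, plated 48 h then switched to serum-free induction media; cmpd 8-pt, max 100 uM, 1/2-log, 0.5% DMSO, n=2, 48 h. HMGCS2 mRNA by Fluidigm TaqMan qRT-PCR, ACTB/GAPDH/POLR2A norm; bidirectional fit vs DMSO.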

Read-out in a further assay: HGF (gene 3082)
The assay is described as follows: LTEA_HepaRG_HGF: Life Technologies and Expression Analysis (LTEA) Assay for Hepatocyte Growth Facto (HGF) using HepaRG (AID 2283505). An outline of the steps: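 Read-out is HGF transcript level by qRT-PCR, normalized to three housekeeping genes, fitted bidirectionally against 0.5% DMSO vehicle. Human HepaRG cells received test chemicals for 48 h at up to 100 uM.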

Read-out in assay [8]: Insulin Like Growth Factor 1 (IGF1), IGF1 (gene 3479)
The assay is described as follows: LTEA_HepaRG_IGF1: Life Technologies and Expression Analysis (LTEA) Assay for Insulin Like Growth Factor 1 (IGF1) using HepaRG (AID 2283506). An outline of the steps: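 qRT-PCR readout of IGF1 mRNA, normalized to three housekeeping genes, after 48 h chemical exposure of HepaRG cells. Concentrations: 8-point half-log series, top 100 uM, 0.5% DMSO vehicle. Gain or loss fitted against DMSO baseline.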

Read-out in assay [9]: Intercellular Adhesion Molecule 1 (ICAM1), ICAM1 (gene 3383)
Put plainly: LTEA_HepaRG_ICAM1: Life Technologies and Expression Analysis (LTEA) Assay for Intercellular Adhesion Molecule 1 (ICAM1) using HepaRG (AID 2283507). An outline of the steps:
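Readout is qRT-PCR mRNA level, normalized to three housekeeping genes and fitted bidirectionally against 0.5% DMSO vehicle. Human HepaRG cultures received compound for 48 h, top concentration 100 uM with half-log dilutions.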

Read-out in assay [10]: Interleukin 6 (IL6), IL6 (gene 3569)
The assay is described as follows: LTEA_HepaRG_IL6: Life Technologies and Expression Analysis (LTEA) Assay for Interleukin 6 (IL6) using HepaRG (AID 2283509). A digest of the protocol: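 Changes in IL6 mRNA, up or down relative to 0.5% DMSO controls, were derived from concentration-response curves in human HepaRG cells treated for 48 h at up to 100 uM, with ACTB, GAPDH and POLR2A as normalizers.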

Read-out in assay [11]: Interleukin 6 Receptor (IL6R), IL6R (gene 3570)
Put plainly: LTEA_HepaRG_IL6R: Life Technologies and Expression Analysis (LTEA) Assay for Interleukin 6 Receptor (IL6R) using HepaRG (AID 2283510). An outline of the steps:
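HepaRG, 48 h exposure, 8-pt half-log series, top 100 uM, 0.5% DMSO vehicle, duplicates. Read-out: TaqMan qRT-PCR of IL6R transcript, housekeeping-gene normalized. Gain or loss fitted relative to DMSO baseline.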

Read-out in assay [12]: Potassium channel subfamily K member 1 (KCNK1), KCNK1 (gene 3775)
The assay is described as follows: LTEA_HepaRG_KCNK1: Life Technologies and Expression Analysis (LTEA) Assay for Potassium channel subfamily K member 1 (KCNK1) using HepaRG (AID 2283511). A digest of the protocol:
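Human HepaRG cultures receive test chemicals for 48 h in 0.5% DMSO, top concentration 100 uM with half-log dilutions. Induction or suppression of KCNK1 mRNA relative to DMSO is derived by bidirectional fitting of qRT-PCR data.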

Read-out in assay [13]: Keratin 19 (KRT19), KRT19 (gene 3880)
Put plainly: LTEA_HepaRG_KRT19: Life Technologies and Expression Analysis (LTEA) Assay for Keratin 19 (KRT19) using HepaRG (AID 2283512). A digest of the protocol: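 KRT19 transcript levels, measured by Fluidigm qRT-PCR against three housekeeping genes, are fitted for gain or loss of signal relative to DMSO. Human HepaRG cells receive test chemicals (top 100 uM, half-log steps, 0.5% DMSO) for 48 hours.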

Read-out in assay [14]: JUN Transcription Factor, JUN (gene 3725)
Put plainly: LTEA_HepaRG_JUN: Life Technologies and Expression Analysis (LTEA) Assay for JUN Transcription Factor using HepaRG (AID 2283513). A digest of the protocol: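 HepaRG, 48 h exposure, 8-pt half-log series top 100 uM, 0.5% DMSO, duplicate. JUN mRNA by qRT-PCR (Fluidigm), housekeeping-normalized (ACTB/GAPDH/POLR2A); bidirectional curve fit vs DMSO baseline.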

Read-out in assay [15]: Lipase C (LIPC), LIPC (gene 3990)
The assay is described as follows: LTEA_HepaRG_LIPC: Life Technologies and Expression Analysis (LTEA) Assay for Lipase C (LIPC) using HepaRG (AID 2283514). A digest of the protocol:
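In this multiplexed gene-expression screen, human HepaRG cultures received test chemicals for 48 h across eight concentrations with 100 uM highest, in duplicate. Values reflect LIPC mRNA induction or suppression versus DMSO vehicle, from normalized qRT-PCR.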

Read-out in assay [16]: Lipoprotein lipase (LPL), LPL (gene 4023)
Put plainly: LTEA_HepaRG_LPL: Life Technologies and Expression Analysis (LTEA) Assay for Lipoprotein lipase (LPL) using HepaRG (AID 2283515). An outline of the steps: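 Concentration-response testing used half-log steps from 100 uM in 0.5% DMSO on human HepaRG cells, 48 h, duplicate wells. Phenobarbital 1 mM served as induction control; LPL mRNA was normalized to ACTB, GAPDH, POLR2A.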

Read-out in assay [17]: matrix metalloproteinase-10 (MMP10), MMP10 (gene 4319)
Put plainly: LTEA_HepaRG_MMP10: Life Technologies and Expression Analysis (LTEA) Assay for matrix metalloproteinase-10 (MMP10) using HepaRG (AID 2283517). An outline of the steps:
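In differentiated HepaRG cultures kept in 0.5% DMSO, test chemicals act for 48 h over an eight-point range with a top dose of 100 uM. Expression is then quantified by TaqMan RT-PCR against ACTB, GAPDH and POLR2A.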

Read-out in assay [18]: MicroRNA 122 (MIR122), gene 406906
The assay is described as follows: LTEA_HepaRG_MIR122: Life Technologies and Expression Analysis (LTEA) Assay for MicroRNA 122 (MIR122) using HepaRG (AID 2283516). Further: the transcript read is the microRNA miR-122. A digest of the protocol:
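qRT-PCR read-out (TaqMan, Fluidigm array), normalized to three housekeeping genes; HepaRG cells dosed 48 h at 8 concentrations up to 100 uM in 0.5% DMSO, duplicate; gain or loss fitted against DMSO baseline.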

Several values for one entry are separate records, joined by “and”; a condition that tells them apart may be missing. Identical values can stand only once. A structure can be active in one record and inactive in another. Activity calls are given as the source filed them. How the source made its calls: active means hit-call score of the fitted dose curve at least 0.9, where 1 is the maximum; inactive means score below 0.9.

Chain of Hypoxia-inducible factor 1-alpha (Homo sapiens) (Q16665 whole entry, looked up): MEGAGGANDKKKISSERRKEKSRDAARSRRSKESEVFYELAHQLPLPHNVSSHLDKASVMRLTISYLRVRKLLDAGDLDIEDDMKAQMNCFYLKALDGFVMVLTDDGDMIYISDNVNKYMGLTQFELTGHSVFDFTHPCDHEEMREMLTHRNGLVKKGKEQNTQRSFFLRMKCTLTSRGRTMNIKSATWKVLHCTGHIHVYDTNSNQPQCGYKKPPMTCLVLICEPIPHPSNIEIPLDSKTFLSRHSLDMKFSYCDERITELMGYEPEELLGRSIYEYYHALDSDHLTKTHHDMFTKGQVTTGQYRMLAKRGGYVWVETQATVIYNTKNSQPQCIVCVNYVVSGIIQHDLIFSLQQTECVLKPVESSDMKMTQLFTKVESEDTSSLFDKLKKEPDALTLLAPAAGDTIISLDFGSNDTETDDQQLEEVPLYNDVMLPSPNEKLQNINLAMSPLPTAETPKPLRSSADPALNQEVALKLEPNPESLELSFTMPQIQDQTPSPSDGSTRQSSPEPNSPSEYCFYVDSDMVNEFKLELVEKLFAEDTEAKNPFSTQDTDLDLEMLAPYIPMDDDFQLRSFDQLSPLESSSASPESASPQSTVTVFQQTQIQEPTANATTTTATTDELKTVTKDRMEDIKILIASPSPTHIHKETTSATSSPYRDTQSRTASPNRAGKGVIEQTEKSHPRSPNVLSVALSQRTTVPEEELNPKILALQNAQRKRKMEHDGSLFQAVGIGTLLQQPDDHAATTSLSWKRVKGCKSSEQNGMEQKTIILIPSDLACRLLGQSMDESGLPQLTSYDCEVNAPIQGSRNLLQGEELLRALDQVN

Broadly, the AC50 is the concentration at which the activity in the assay is half-maximal. As for `CO/C=C(/C(=O)OC)c1ccccc1Oc1cc(Oc2ccccc2C#N)ncn1`, the outcome (in [1]; in [4]; in assay [5]; in assay [6]; with HGF (gene 3082); in assay [11]) was inactive. The result in assay [12] and in [14] was inactive. The half-maximal activity concentration (AC50) in assay [2] is 78 µM (active) and 80.2 µM (active) and 73.5 µM (active); in assay [3], 75.6 µM (active) and 63.3 µM (active) and 71.8 µM (active); in assay [4] it was 83.1 µM (active); in assay [5], 83.4 µM (active); in assay [6] it was 86.1 µM (active); in [7], 77.1 µM (active) and 76.2 µM (active) and 72.6 µM (active). Further, the concentration at half-maximal activity (AC50) was 79.8 µM (active) and 62.8 µM (active) and 74 µM (active) in [8]; 83.5 µM (active) and 87.8 µM (active) and 88.9 µM (active) in assay [9]; 81.4 µM (active) and 80.9 µM (active) and 82.8 µM (active) in [10]; 61.1 µM (active) and 37.1 µM (active) and 50 µM (active) in [13]; 80.8 µM (active) and 75.3 µM (active) and 71.2 µM (active) in assay [15]; 82.4 µM (active) and 82.1 µM (active) and 85.2 µM (active) in [16]. Moreover, the AC50 in [17] was 81 µM (active) and 66.5 µM (active) and 34.6 µM (active).

As for `N#CC(CCc1ccc(Cl)cc1)(Cn1cncn1)c1ccccc1` (stereo not drawn), the compound was called inactive in assay [1], in assay [4], in [11] and in [13]. The AC50 in assay [2] was 40 µM (active); in [3], 67.3 µM (active); in [5], 79.5 µM (active); in assay [6], 73.7 µM (active); in assay [7] it was 67.9 µM (active); in the assay with HGF (gene 3082), 93.6 µM (active). Also, the AC50 in [8] was 50 µM (active); in assay [9] it was 71.6 µM (active); in assay [10] it was 80.2 µM (active); in assay [12] it was 44.6 µM (active); in [14] it was 90.3 µM (active); in assay [15] it was 65.9 µM (active). Also, the concentration at half-maximal activity (AC50) in assay [16] was 50 µM (active); in assay [17], 74.2 µM (active).

As for `Cc1ccc(-c2c(Cl)nc(C#N)n2S(=O)(=O)N(C)C)cc1`, the AC50 in [1] was 7.01 µM (active); in [2] it was 11.7 µM (active); in assay [4] it was 50 µM (active); in assay [7], 28.7 µM (active); with HGF (gene 3082), 86 µM (active); in assay [8], 50 µM (active). Further, the AC50 in assay [10] is 13.2 µM (active); in assay [12] it was 50 µM (active); in assay [13], 22.3 µM (active); in assay [15], 50 µM (active); in [18], 10.2 µM (active). Further, the call in assay [3], in assay [5], in assay [6], in [9], in assay [11] and in [14] was inactive. Besides, the result in assay [16] and in [17] was inactive.

The values are drawn from PubChem BioAssay (EPA / NIEHS).
